Drawing on PubChem BioAssay (EPA / NIEHS), this text covers outcome for 35 compounds.

Records with an inconclusive call do not appear. Active and inactive are the calls of the source. How the source made its calls: active means hit-call score of the fitted dose curve at least 0.9, where 1 is the maximum; inconclusive means response in the unintended direction; inactive means score below 0.9.

human Retinoic Acid Receptor gamma (RARg), RARG (gene 5916), sequence (P13631 whole entry, looked up): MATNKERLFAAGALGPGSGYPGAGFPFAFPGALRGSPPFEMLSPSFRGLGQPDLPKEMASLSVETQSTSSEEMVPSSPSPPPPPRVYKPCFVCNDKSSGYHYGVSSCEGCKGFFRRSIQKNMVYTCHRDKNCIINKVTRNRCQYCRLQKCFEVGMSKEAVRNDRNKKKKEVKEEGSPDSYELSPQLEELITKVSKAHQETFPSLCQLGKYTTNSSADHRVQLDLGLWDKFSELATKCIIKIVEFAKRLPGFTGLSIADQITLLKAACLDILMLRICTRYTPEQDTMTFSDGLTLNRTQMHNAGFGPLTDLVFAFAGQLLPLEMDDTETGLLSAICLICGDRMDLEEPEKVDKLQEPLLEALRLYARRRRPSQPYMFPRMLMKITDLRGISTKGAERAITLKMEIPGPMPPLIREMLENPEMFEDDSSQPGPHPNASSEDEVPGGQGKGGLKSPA

This experiment concerns the target human Retinoic Acid Receptor gamma (RARg), RARG (gene 5916) (UniProt P13631). Description: ATG_RARg_TRANS: Attagene TRANS-FACTORIAL HepG2 Assay for human Retinoic Acid Receptor gamma (RARg) (AID 2283009). How it is done:
ATG_TRANS is a cell-based, multiplexed-readout assay that uses HepG2, a human liver cell line, with measurements taken at 24 hours after chemical dosing in a 24-well plate.ATG_RARg_TRANS is one of 30 assay component(s) measured or calculated from the ATG_TRANS assay. It is designed to make measurements of mRNA induction, a form of inducible reporter, as detected with fluorescence intensity signals by Reverse transcription polymerase chain reaction (RT-PCR) and Capillary electrophoresis technology.Data from the assay component ATG_RARg_TRANS was analyzed into 1 assay endpoint. This assay endpoint, ATG_RARg_TRANS, was analyzed in the positive analysis fitting direction relative to DMSO as the negative control and baseline of activity. Using a type of inducible reporter, measures of mRNA for gain-of-signal activity can be used to understand the reporter gene at the transcription factor-level as they relate to the gene RARG. Furthermore, this assay endpoint can be referred to as a primary readout, because this assay has produced multiple assay endpoints where this one serves a reporter gene function. To generalize the intended target to other relatable targets, this assay endpoint is annotated to the nuclear receptor intended target family, where the subfamily is non-steroidal.
Human liver HepG2 cells are transiently transfected with multiple reporter transcription units (MRTUs) in 6-well plates using FuGene 6 reagent (Roche; 3 ml FuGene/1 mg DNA). The MRTU constructs are regulated by a cis-regulating element (promoter). […] A major difference between the CIS and TRANS system is that in CIS activities of endogenous TFs are measured, whereas the TRANS assay evaluates changes in activities of exogenous, chimeric NR-Gal4 proteins. […] At the end of 24 hour incubation, total RNA was isolated using TriZol reagent (Invitrogen). The isolated RNA is then reverse-transcribed using oligo(dT) primer and Mo-MLV reverse transcriptase (Invitrogen) with DNAse I (Ambion) treatment for 30 min. The one-tenth of the produced cDNA was amplified by PCR using Taq DNA polymerase (Invitrogen) and two reporter sequence-specific primers. The PCR products were fluorescently labeled by primer extension with 6-arboxyfluorescein (6-FAM) 5'-labeled reporter sequence-specific primer (2 min at 95 C, 20 s at 68 C and 10 min at 72 C) and these products were digested with 5U of HpaI (New England Biolabs) for 2h at 37 C. […] The raw capillary electrophoresis data was processed using Attagraph software (Attagene).
In the case of `CCCCCCCCOc1ccc(C(=O)c2ccccc2)c(O)c1`, the compound was classed as inactive.

As to `CCCCCCCCCCCC[N+](C)(C)C`, the compound was classed as inactive. With `CCCOC(=O)c1cc(O)c(O)c(O)c1` the entry was “inactive”. The result for `CC1(C)NC(=O)N(c2ccc([N+](=O)[O-])c(C(F)(F)F)c2)C1=O` reads “inactive”. The result for `Clc1cc(Cl)c2c(c1)N=C1CCCCCN1C2` reads “inactive”; that for `CCCCOC(=O)c1ccc(O)cc1`, “inactive”.

As to `CCCC(=O)OCCC(C)C`, the compound was classed as inactive.

Consider `CC(C)(c1cc(Br)c(O)c(Br)c1)c1cc(Br)c(O)c(Br)c1`, for which the compound was classed as inactive. On to `O=c1c(-c2ccc(O)cc2)coc2cc(O)cc(O)c12`, for which the compound was classed as inactive. The result for `OCCO` reads “inactive”. Regarding `CCN(Cc1cccnc1)C(=O)c1cccc(Cl)c1[C@]1(C)C(=O)N(Cc2ccc(OC)cc2OC)c2ccc(Cl)cc21`, the compound was classed as inactive. With `Cc1oc2c(NC(=O)c3c(Cl)cccc3Cl)cccc2c1C(C)(C)O` the entry was “inactive”.

For the compound `Cc1cccc2ccccc12`, the call was inactive. With `CC(C)(O)c1ccc(CNC(=O)c2cccnc2Oc2ccc3nonc3c2)cc1`, the result was inactive.

Take `c1ccc(C[n+]2cccc3ccccc32)cc1`: the compound was called inactive.

With `CN(C[C@@H](CC[N+]12CCC(C3CCCCC3)(CC1)CC2)c1ccc(Cl)c(Cl)c1)C(=O)c1cc(C(F)(F)F)cc(C(F)(F)F)c1`, the compound was called inactive.

For `CC[C@@H]1C[C@H](N(Cc2cc(C(F)(F)F)cc(C(F)(F)F)c2)C(C)=O)c2cc(C(F)(F)F)ccc2N1C(=O)OC(C)C`, the call was inactive. The result for `O=C(O)c1ccccc1-n1cc(C(=O)O)c(=O)c2cc(Nc3c(F)cc(F)cc3Cl)c(Cl)cc21` reads “inactive”; that for `CCN(CC)C(=O)c1cc(S(=O)(=O)Cc2ccccc2)c(N2CCC(c3ccccc3)CC2)cc1N(CC)CCN(C)C`, “inactive”. With `CCCCCCCCOC(=O)c1cc(O)c(O)c(O)c1` the entry was “inactive”; with `Cc1c2ccccc2c(C)c2c1ccc1ccccc12`, “inactive”; with `CCCCCCCC[Si](OCC)(OCC)OCC`, “inactive”.

`CC(O)CC(C)(C)O` (stereo not given): the result was inactive. The result for `COc1cccc([C@H](O)C2CCN(CCc3ccc(F)cc3)CC2)c1OC` reads “inactive”. The result for `O=C(O)Cn1c(=O)n(Cc2ccc(Br)cc2F)c(=O)c2ccc(Cl)cc21` reads “inactive”. The result for `O=C(Nc1ccc(Cl)cc1)Nc1ccc(Cl)c(Cl)c1` reads “inactive”.

Consider `CC/C(=C(/CC)c1ccc(O)cc1)c1ccc(O)cc1`, for which the result was inactive. The result for `CCCCCCCCN(C)CCCCCCCC` reads “inactive”; that for `CCO[Si](CCCNC(N)=O)(OCC)OCC`, “inactive”.

Take `O=C(OCCCCCCOC(=O)c1ccccc1)c1ccccc1`: the compound was classed as inactive.

For the compound `CCCCCCCCCC(=O)O`, the outcome was inactive. In the case of `CC(C)(C)c1cc(/C=C2\SC(N)=NC2=O)cc(C(C)(C)C)c1O`, the result was inactive. For the compound `Cc1cc2c(cc1C(F)(F)F)N(C(=O)Nc1ccc(Oc3cccnc3C)nc1)CC2`, the compound was classed as inactive. With `CCCCCCCCCCCCO` the entry was “inactive”; with `C[C@]12CC[C@@H]3c4ccc(O)cc4CC[C@H]3[C@@H]1CC[C@H]2O`, “inactive”.
